From the supplement of paper PMC11732987, “Enantioselective OTUD7B fragment discovery through chemoproteomics screening and high-throughput optimisation” (Communications Chemistry, 2025)

Legend:
Experiment in all cases: log2 ratio of Biotin-Ahx-Ub-VS probe labelling (fragment/DMSO); higher = less target engagement (more negative = stronger competition), active = hit call of the paper (q ≤ 0.05, log2 ratio ≤ -1)
Details in all cases: compound concentration: 200 uM; treatment time: 3 h
USP16 = USP16 (UniProt Q9Y5T5)
Chain of USP16 (Q9Y5T5 whole entry, looked up, the tested form may be a part): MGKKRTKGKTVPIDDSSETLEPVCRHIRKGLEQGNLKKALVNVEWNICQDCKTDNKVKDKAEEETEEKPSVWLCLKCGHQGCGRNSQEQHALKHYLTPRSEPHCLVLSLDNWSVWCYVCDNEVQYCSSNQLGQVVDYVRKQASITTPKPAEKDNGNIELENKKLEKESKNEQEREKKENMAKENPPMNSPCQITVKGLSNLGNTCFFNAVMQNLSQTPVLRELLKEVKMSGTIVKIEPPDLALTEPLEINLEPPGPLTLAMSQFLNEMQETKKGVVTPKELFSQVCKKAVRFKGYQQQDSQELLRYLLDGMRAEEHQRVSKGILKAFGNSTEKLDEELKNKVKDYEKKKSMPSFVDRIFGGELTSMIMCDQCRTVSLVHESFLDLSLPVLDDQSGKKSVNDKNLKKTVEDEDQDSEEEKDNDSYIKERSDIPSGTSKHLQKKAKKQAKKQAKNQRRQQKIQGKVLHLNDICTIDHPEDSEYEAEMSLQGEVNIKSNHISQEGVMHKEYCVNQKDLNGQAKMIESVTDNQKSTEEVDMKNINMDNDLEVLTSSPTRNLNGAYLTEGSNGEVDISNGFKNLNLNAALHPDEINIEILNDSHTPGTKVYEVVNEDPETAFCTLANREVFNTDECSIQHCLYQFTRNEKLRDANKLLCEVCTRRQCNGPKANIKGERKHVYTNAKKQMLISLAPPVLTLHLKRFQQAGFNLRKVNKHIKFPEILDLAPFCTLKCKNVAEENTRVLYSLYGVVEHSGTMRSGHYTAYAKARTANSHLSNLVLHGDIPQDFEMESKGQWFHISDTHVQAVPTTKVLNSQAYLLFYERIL
How it was run: (§1)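 Labelled DUBs were enriched with NeutrAvidin, digested with LysC and trypsin, and run by diaPASEF LC-MS/MS. The labelling used Biotin-Ahx-Ub-VS at 0.5 µM final for 1 h on HEK293T lysate (495 µg per sample) previously treated in triplicate with fragment at 200 µM or vehicle for 3 h. Values are average log2 fragment/vehicle ratios by unpaired t-test on global-median-normalised Spectronaut quantities of proteins with ≥2 unique peptides.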

USP19 = biological target: T1, USP19 (UniProt O94966)
T1 sequence (whole entry): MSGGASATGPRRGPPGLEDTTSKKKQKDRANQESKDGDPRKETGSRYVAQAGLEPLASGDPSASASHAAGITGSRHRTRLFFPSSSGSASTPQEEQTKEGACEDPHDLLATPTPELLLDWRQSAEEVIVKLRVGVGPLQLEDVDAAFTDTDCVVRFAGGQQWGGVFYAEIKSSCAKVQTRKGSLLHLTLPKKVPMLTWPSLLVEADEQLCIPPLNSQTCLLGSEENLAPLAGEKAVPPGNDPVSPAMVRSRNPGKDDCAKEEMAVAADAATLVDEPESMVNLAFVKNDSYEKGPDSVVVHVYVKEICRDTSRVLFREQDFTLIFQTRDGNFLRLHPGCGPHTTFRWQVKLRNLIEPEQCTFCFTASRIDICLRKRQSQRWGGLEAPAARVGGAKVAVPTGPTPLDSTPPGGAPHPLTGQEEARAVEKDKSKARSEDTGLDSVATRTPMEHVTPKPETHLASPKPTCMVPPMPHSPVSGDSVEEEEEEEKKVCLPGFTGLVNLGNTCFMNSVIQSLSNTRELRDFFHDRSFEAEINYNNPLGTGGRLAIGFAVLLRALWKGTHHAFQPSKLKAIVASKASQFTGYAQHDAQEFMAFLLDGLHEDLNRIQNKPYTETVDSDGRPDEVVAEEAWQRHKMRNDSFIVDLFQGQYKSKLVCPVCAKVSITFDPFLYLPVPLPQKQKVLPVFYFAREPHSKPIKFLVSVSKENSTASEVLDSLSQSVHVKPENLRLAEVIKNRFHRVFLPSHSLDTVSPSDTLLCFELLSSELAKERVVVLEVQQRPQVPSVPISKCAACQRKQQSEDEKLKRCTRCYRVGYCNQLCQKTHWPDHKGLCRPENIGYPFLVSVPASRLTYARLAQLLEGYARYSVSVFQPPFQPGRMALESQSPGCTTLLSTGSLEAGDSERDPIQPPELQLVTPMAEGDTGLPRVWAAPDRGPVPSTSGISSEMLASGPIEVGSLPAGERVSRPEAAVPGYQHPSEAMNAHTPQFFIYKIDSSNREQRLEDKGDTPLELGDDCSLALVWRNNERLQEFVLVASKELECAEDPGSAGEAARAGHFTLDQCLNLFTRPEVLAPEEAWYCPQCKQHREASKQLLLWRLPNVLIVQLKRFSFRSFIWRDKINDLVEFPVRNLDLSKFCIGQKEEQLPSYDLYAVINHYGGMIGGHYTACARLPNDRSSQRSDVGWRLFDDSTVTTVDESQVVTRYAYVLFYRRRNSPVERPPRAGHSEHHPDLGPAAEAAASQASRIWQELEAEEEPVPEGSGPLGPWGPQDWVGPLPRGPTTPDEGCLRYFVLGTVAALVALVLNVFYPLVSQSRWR
How it was run: as §1

USP24 = USP24 (UniProt Q9UPU5)
Chain of USP24 (Q9UPU5 whole entry): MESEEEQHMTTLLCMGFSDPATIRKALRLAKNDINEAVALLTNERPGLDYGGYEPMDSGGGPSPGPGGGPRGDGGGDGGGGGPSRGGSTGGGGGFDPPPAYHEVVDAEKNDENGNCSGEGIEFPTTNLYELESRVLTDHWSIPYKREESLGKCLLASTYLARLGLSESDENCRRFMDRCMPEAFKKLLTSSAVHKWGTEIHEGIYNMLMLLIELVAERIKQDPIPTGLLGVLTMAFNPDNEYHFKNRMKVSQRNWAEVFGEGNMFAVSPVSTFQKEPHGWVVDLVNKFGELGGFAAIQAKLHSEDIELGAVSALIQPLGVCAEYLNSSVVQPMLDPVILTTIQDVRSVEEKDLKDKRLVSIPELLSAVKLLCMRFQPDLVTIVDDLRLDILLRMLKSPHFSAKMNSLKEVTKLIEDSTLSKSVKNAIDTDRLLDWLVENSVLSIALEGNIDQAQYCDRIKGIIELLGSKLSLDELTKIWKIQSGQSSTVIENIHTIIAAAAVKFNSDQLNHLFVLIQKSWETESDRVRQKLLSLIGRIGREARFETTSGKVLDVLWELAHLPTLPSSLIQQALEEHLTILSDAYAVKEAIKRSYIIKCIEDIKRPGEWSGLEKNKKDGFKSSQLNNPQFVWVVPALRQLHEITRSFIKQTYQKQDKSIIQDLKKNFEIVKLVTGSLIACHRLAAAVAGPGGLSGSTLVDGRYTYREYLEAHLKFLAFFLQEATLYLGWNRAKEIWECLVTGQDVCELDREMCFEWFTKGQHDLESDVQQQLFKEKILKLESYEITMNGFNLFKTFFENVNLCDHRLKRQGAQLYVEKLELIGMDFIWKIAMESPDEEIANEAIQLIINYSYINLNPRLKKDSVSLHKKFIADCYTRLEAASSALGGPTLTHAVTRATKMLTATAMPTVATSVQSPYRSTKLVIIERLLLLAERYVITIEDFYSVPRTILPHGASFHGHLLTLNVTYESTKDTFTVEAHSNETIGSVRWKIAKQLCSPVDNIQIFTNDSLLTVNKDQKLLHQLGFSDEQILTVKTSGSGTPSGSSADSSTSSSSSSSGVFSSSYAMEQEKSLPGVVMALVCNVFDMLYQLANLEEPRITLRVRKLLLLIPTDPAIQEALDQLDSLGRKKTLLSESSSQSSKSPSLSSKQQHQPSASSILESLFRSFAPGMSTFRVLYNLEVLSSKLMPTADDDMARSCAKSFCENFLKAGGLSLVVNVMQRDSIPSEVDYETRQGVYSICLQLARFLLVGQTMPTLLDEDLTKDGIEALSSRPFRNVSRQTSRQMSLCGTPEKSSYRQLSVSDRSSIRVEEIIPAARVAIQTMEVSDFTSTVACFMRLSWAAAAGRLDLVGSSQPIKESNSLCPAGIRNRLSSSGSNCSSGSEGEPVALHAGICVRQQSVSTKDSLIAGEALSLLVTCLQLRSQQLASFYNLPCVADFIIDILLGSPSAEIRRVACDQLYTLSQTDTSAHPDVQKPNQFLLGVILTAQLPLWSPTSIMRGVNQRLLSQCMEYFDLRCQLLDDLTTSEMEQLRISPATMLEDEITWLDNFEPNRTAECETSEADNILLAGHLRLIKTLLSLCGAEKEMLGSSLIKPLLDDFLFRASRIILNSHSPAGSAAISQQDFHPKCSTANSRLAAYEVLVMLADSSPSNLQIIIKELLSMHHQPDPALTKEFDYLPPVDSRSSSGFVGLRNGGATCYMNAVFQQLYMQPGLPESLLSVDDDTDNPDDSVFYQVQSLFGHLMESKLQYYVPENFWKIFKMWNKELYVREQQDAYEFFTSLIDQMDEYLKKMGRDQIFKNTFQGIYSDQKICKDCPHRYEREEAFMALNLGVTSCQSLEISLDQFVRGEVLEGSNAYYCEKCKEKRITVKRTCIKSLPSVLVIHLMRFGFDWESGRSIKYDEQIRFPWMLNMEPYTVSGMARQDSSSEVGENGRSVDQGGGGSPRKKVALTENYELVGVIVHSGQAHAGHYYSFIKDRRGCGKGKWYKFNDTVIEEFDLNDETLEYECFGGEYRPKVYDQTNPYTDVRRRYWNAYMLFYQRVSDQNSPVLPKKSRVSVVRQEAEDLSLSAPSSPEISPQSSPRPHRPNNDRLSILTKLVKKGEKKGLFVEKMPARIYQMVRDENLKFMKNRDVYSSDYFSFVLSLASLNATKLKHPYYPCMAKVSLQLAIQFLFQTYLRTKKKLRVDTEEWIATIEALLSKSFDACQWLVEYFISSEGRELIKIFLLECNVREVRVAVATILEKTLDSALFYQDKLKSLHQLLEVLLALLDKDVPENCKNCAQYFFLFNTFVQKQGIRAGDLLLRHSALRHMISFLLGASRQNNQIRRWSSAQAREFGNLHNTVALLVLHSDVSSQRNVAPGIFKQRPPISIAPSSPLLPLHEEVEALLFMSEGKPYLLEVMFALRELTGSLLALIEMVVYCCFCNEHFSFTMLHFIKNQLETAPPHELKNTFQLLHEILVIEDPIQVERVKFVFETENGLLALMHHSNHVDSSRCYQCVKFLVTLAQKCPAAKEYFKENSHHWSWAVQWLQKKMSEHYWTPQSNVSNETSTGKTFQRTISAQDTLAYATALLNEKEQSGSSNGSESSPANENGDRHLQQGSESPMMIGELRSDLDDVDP
How it was run: as §1

USP25 = biological target: T2, USP25 (UniProt Q9UHP3)
T2 sequence (whole entry): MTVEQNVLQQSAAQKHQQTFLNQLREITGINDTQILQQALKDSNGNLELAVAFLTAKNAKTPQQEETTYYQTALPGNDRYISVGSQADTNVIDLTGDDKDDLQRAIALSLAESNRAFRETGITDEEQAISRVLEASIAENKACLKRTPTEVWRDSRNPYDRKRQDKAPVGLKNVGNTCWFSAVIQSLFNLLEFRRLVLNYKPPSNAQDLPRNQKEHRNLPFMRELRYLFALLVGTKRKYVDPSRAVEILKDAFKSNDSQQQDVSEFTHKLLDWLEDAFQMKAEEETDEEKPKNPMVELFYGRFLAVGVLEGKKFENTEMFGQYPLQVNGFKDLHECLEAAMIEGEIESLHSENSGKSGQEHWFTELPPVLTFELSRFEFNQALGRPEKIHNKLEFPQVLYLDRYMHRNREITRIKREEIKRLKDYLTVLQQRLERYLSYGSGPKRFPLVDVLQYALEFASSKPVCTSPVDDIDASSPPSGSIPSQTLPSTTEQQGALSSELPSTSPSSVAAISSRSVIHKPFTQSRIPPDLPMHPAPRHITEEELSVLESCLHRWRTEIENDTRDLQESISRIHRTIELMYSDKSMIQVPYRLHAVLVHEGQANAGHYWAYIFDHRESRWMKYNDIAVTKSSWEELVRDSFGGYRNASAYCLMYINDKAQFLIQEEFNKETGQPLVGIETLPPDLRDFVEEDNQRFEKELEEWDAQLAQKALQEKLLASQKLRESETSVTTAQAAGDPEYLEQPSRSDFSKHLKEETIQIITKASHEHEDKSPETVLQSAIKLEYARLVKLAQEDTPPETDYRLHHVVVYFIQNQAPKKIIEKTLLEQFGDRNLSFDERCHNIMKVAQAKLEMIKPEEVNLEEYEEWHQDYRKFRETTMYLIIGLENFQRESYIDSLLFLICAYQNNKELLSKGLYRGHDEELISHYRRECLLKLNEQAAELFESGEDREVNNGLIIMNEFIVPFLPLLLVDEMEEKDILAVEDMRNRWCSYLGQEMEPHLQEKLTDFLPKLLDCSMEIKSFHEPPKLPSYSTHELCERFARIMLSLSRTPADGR
How it was run: as §1

USP28 = biological target: T3, USP28 (UniProt Q96RU2)
T3 sequence (whole entry): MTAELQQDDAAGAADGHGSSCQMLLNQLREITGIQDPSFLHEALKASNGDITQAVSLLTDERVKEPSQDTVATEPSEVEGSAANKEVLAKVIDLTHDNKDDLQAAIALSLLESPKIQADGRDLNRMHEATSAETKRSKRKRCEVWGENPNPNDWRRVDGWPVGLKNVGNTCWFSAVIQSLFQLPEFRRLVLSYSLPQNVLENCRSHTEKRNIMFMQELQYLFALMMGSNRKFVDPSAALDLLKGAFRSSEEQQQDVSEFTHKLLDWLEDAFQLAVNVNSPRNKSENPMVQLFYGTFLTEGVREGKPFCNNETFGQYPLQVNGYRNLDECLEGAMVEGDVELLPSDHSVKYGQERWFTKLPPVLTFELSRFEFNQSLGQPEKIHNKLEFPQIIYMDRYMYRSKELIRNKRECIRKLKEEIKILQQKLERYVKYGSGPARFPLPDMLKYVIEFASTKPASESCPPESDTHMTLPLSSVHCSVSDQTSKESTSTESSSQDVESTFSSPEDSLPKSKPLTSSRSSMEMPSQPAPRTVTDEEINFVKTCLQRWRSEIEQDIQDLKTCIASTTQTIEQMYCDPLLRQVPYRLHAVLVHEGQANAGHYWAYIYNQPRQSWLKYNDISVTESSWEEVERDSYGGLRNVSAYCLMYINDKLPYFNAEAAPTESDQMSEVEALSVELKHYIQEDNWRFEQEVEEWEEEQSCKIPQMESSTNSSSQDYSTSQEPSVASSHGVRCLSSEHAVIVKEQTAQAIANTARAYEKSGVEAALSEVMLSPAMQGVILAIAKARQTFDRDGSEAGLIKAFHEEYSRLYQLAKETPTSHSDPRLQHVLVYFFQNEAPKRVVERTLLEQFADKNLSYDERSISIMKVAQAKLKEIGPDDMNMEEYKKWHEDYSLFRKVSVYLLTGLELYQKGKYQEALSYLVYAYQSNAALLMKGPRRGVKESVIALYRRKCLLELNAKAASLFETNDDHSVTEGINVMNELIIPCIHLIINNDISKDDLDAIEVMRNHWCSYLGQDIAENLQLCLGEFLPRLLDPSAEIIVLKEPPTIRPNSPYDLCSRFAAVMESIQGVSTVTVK
How it was run: as §1

Measured: log2 ratio of Biotin-Ahx-Ub-VS probe labelling

Cc1ccccc1C1(CNC(=O)CCl)CCOCC1
inactive: USP16 0.242 | USP19 -0.115 | USP24 -0.178 | USP25 -0.264 | USP28 -0.284
